AddAB inh: less growth of phage-infected E. coli with AddAB; E. coli expressing H. pylori AddAB, absorbance growth; inhibition, % at 11.9 µM; hit rate 0.29% among 330,000; AID 435030; in the data active = inhibition above about 12%
phage Ecoli inh: E. coli growth loss with phage present. growth absorbance. inhibition, % at 11.9 µM. hit rate 0.26% among 360,000; in the data active = inhibition above about 11%
Tat export inh: blocks Tat-dependent protein export in E. coli; E. coli MC4100 TorA-mCherry Tat export, fluorescence; inhibition, % at 10 µM; hit rate 0.036% among 340,000;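 active = mean replicate inhibition at least 50% and at least half of replicates individually reaching 50%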;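 note: exported cargo escapes ClpAP degradation while cytoplasmic cargo is degraded and loses fluorescence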
E coli growth-1: E. coli growth inhibition. AID 1053175. OD600 absorbance (concentration not given with the values). Escherichia coli growth, OD600, 23 h; active compounds read low. hit rate 0.21% among 330,000;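 active = OD600 absorbance below the run mean of sample wells minus 3.6 SD, in any replicate, cut at about 0.56 in these data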
E coli growth-2: counter-screen for AddAB inhibitors: E. coli growth inhibition; E. coli V3065 growth, OD600 absorbance, 18 h; inhibition, % at 11.9 µM; hit rate 0.27% among 330,000; AID 449728;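 active = inhibition above the campaign's mean inhibition across all tested compounds plus 3 SD, cut at about 9.9% in these data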;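 note: uninfected addAB+ strain grown without phage in ampicillin broth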
RecBCD conf: confirmation: growth loss of phage-infected RecBCD+ E. coli (RecBCD inhibitor screen). inhibition, % at 11.9 µM. E. coli V66 + T4 2- phage, growth OD. AID 651982. hit rate 45% among 890. shares compounds with phage Ecoli inh;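 active = mean inhibition over triplicates exceeding the hit threshold derived in the original primary screen, cut at about 11% in these data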
Ecoli viability: inhibits E. coli viability, flagging RecBCD hits as nonselective | absorbance (OD) growth | inhibition, % at 11.9 µM | shares compounds with phage Ecoli inh | AID 651983 | hit rate 29% among 890; in the data active = inhibition above about 20%;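 note: E. coli strain V66 grown with compound alone and no phage infection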
AddAB phage OD: growth loss of phage-infected AddAB E. coli, RecBCD counter-screen. shares compounds with phage Ecoli inh. E. coli expressing H. pylori AddAB + T4 phage, OD growth; gene 2 mutant T4, recBCD-deleted host. inhibition, % at 11.9 µM. hit rate 45% among 890. AID 651984;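 active = mean inhibition above the solvent-only control wells' mean plus 3 SD, cut at about 22% in these data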;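 note: higher means less bacterial growth from phage killing when AddAB is blocked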
Hits are given with their value; 0 = inactive; - = not tested or not shown. Hits are enriched below; roughly 0.51% of the tested compounds scored in any of these assays.

SMILES | AddAB inh | phage Ecoli inh | Tat export inh | E coli growth-1 | E coli growth-2 | RecBCD conf | Ecoli viability | AddAB phage OD
N#CCCN(C(=O)COC(=O)C1=NNC(=O)CC1)c1ccccc1 | 0 | 11 | 0 | 0 | 0 | 0 | 0 | 0
Oc1c(Br)cc(Br)cc1/C=N/Nc1ccc(Cl)nn1 | 0 | 0 | 0 | - | 0 | - | - | -
O=C(N/N=C\C=C\c1ccc([N+](=O)[O-])o1)c1cccs1 | - | 98 | 0 | - | - | 105 | 107 | 104
Cc1ccc(C=NNC(=O)c2nnn(-c3nonc3N)c2-c2cccs2)cc1 | - | - | - | 0 | - | - | - | -
NC(=O)/C(=C\c1ccc([N+](=O)[O-])o1)c1ccco1 | - | 100 | - | - | - | 102 | 103 | 101
CCNc1nc(NCC)nc(NN=Cc2ccc(OC)cc2)n1 | - | - | - | 0 | - | - | - | -
COC(=O)C(Cc1ccccc1)NC(=O)C(N)CC(=O)OCc1ccccc1 (stereo not given) | - | - | - | 0 | - | - | - | -
CN(C)c1ccc(Sc2ccc3nc(N)nc(N)c3c2)cc1 | - | 98.5 | - | - | - | 64.0 | 67.6 | 82.1
O=C1NC(Cc2ccccc2)COC(=O)C(Cc2ccc(F)cc2)CC=CCC1CC(=O)N(CCO)Cc1ccccc1 (stereo not given) | - | - | - | 0 | - | - | - | -
CN(C(=O)C1CCC1C(=O)O)c1nc(-c2ccc(Cl)s2)cs1 (stereo not given) | 0 | 99 | 0 | 0 | 0 | 0 | 0 | 0
COc1ccccc1C(=O)NC(CCSC)C(=O)NNC(=O)c1ccccc1O (stereo not given) | 0 | 11.7 | 0 | 0 | 0 | 0 | 0 | 0
CC(NC(=O)Nc1cccc([N+](=O)[O-])c1)(C(F)(F)F)C(F)(F)F | 0 | 14 | 0 | 0 | 0 | 0 | 0 | 0
Cc1ccc(NC(=O)NNC(=O)c2cc3ccccc3cc2O)cc1C | 0 | 0 | 0 | 0 | 0 | - | - | -
COc1ccc(C)cc1N=Nc1ccc(O)c2ncccc12 | - | 18 | 0 | 0 | - | 0 | 0 | 0
O=S(=O)(c1ccc(Cl)nc1)N1CCc2ccccc21 | 0 | 95 | 0 | 0 | 0 | 0 | 0 | 0
O=c1c2ccccc2nc(N/N=C/c2ccc(O)cc2)n1O | 0 | 0 | 0 | - | 0 | - | - | -
Cc1cc(C(=O)N/N=C/c2cccs2)n[nH]1 | 0 | 0 | 0 | - | 0 | - | - | -
Cc1ccc(C(=O)Cn2c(=N)n(N)c3ccccc32)cc1 | 0 | 82 | 0 | 0 | 0 | 0 | 0 | 0
Oc1ccc(C[C@@H]2CNCCN2CCc2cc(C(F)(F)F)cc(C(F)(F)F)c2)cc1 | 0 | 0 | 0 | - | 0 | - | - | -
COc1ccccc1NC(=O)CC(C)=NNC(=O)COc1c(Br)cc(Br)cc1OC | - | - | - | 0 | - | - | - | -
c1nc(SSc2ncnc3nc[nH]c23)c2[nH]cnc2n1 | - | 24 | 0 | - | - | 58 | 58 | 75
Cc1cccc(Nc2nnc(SCc3cn4ccsc4n3)s2)c1 | 0 | 17 | 0 | 0 | 0 | 0 | 0 | 0
COc1cc(C=CC(=O)c2ccc([N+](=O)[O-])o2)ccc1O | - | - | - | 0 | - | - | - | -
COC(=O)c1ccc(NC(=O)Nc2cccc(F)c2)cc1 | 0 | 12 | 0 | 0 | 0 | 0 | 0 | 0
COc1ccc(N(CC(=O)Nc2cccc(C)c2C)S(=O)(=O)c2c(C)[nH]c(=O)[nH]c2=O)cc1 | 0 | 100 | 0 | 0 | 0 | 0 | 0 | 0
SMILES | AddAB inh | phage Ecoli inh | Tat export inh | E coli growth-1 | E coli growth-2 | RecBCD conf | Ecoli viability | AddAB phage OD
CCn1cc(S(=O)(=O)c2ccc(C)cc2)c(=O)c2cc(F)c(N3CCN(C)CC3)cc21 | 0 | 0 | 0 | 0 | 0 | - | - | -
COc1ccc2ccc(OC)c(C=Nn3cnnc3)c2c1 | - | - | - | 0 | - | - | - | -
CCN(CC)c1ccc2cc(-c3nc4ccccc4n3C)c(=O)oc2c1 | 0 | 99 | 0 | 0 | 0 | 80 | 71 | 93
CN(CC(=O)Nc1cccc(F)c1)C(=O)CC1CCCCC1 | 0 | 11 | 0 | 0 | 0 | 0 | 0 | 0
NCCCCC1NC(=O)C(CCC(=O)O)NC(=O)c2cc([N+](=O)[O-])cc(I)c2SCC(C(=O)NCC(N)=O)NC1=O (stereo not given) | - | - | - | 0 | - | - | - | -
Oc1cccc2cc(Nc3ccccc3)cnc12 | - | 23 | - | - | - | 16 | 0 | 25
Cc1ccc2c(c1)C1C(CO2)C(c2ccccc2)[C@]2(C)C(=O)Nc3ccccc3C(=O)N12 (stereo not given in full) | - | - | - | 0 | - | - | - | -
COC(=O)C1(F)C(=O)NC(=O)NC1OC (stereo not given) | - | 23 | - | - | - | 27 | 0 | 47
NC(=S)NN=Cc1nccc2c(C(F)(F)F)cccc12 | - | 16 | - | - | - | 18 | 21 | 22
COc1cccc(OCC(=O)NNC(=O)c2ccc3ccccc3c2O)c1 | - | 15.3 | 0 | 0 | - | 0 | 0 | 0
CC(NC(=S)NC1CCCCC1)C(c1cccs1)N1CCOCC1 (stereo not given) | 0 | 0 | 0 | 0 | 0 | - | - | -
CC(NC(=O)c1nc[nH]c1C(=O)NCCCCCNC(=O)OC(C)(C)C)C(=O)OCc1ccccc1 (stereo not given) | - | - | - | 0 | - | - | - | -
COc1ccc(CCNC(=O)C2CCN(S(=O)(=O)c3ccc(SC)cc3)CC2)cc1 | 0 | 17 | 0 | 0 | 0 | 0 | 0 | 0
Oc1ccc(N=Nc2ccc3c(c2)OCCO3)c2cccnc12 | 0 | 15 | 0 | 0 | 0 | 0 | 0 | 0
O=C(O)CN1C(=O)/C(=C\c2cc(Br)ccc2OCc2ccc(Cl)cc2)SC1=S | - | 0 | 0 | 0 | - | - | - | -
COc1ccc(NS(=O)(=O)c2ccc(N)cc2)nn1 | 0 | - | - | - | 0 | - | - | -
O=C1CC(c2nc3ccccc3[nH]2)CN1c1cccc(C(F)(F)F)c1 (stereo not given) | 0 | 27 | 0 | 0 | 0 | 0 | 0 | 0
CO[C@H]1/C=C/O[C@@]2(C)Oc3c(C)c(O)c4c(O)c(c5c(c4c3C2=O)NC2(CCN(CC(C)C)CC2)N=5)=NC(=O)/C(C)=C\C=C\[C@H](C)[C@H](O)[C@@H](C)[C@@H](O)[C@@H](C)[C@H](OC(C)=O)[C@@H]1C | - | 95 | 107 | - | - | 95 | 99 | 100
O=C(COc1cccc2cccnc12)Nc1nccs1 | 0 | 0 | 0 | 0 | 0 | - | - | -
N#CC(=Cc1ccc(N2CCCCC2)o1)C(=O)Nc1ccc2ccccc2c1 | - | - | - | 0 | - | - | - | -
Cc1ccccc1C(=O)NCC(C)NC(=O)c1ccccc1C (stereo not given) | 0 | 99.8 | 0 | 0 | 0 | 0 | 0 | 0
CC1CC1C(=O)Nc1nc(-c2ccc(Cl)s2)cs1 (stereo not given) | 0 | 0 | 0 | 0 | 0 | - | - | -
COc1ccc(C(=O)COc2ncnc3cc(Cl)ccc23)cc1 | 0 | 98 | 0 | 0 | 0 | 0 | 0 | 0
CNCCCCOc1ccccc1-c1ccccc1 | 0 | 21 | 0 | 0 | 0 | 0 | 0 | 0
Cc1ccc(-c2[nH]c3cc(C(N)=O)ccc3c(=O)c2O)cc1 | 0 | 0 | 0 | - | 0 | - | - | -
SMILES | AddAB inh | phage Ecoli inh | Tat export inh | E coli growth-1 | E coli growth-2 | RecBCD conf | Ecoli viability | AddAB phage OD
O=C(Nc1ccccc1-c1nnn(CC(=O)N2CCOCC2)n1)c1ccc(F)cc1 | 0 | 11 | 0 | 0 | 0 | 0 | 0 | 0
CN(Cc1ccccc1)C(=O)COC(=O)C1=NNC(=O)CC1 | 0 | 0 | 0 | 0 | 0 | - | - | -
FC(F)Sc1ccc(NC(=S)NCc2ccccc2)cc1 | 0 | 12.7 | 0 | 0 | 0 | 0 | 0 | 0
COc1ccc(CNc2ncnc3c2[nH]c2ccccc23)cc1 | 0 | 0 | - | - | 0 | - | - | -
COc1ccc(C=NNC(=O)C2c3ccccc3-c3ccccc32)cc1 | - | - | - | 0 | - | - | - | -
CCc1ccc(N2CC(C(=O)NN=Cc3ccccc3)CC2=O)cc1 (stereo not given) | - | - | - | 0 | - | - | - | -
CCCC(=O)O[C@]1(C(=O)COC(C)=O)CCC2C3CC(F)C4=CC(=O)C=C[C@]4(C)[C@@]3(F)C(O)C[C@@]21C (stereo not given in full) | - | - | - | 0 | - | - | - | -
CC(O)C1CNC(=O)C(=O)N1CC1CCCCC1 (stereo not given) | - | - | - | 0 | - | - | - | -

Screening data deposited in PubChem BioAssay by several laboratories.
